Where two headings read alike, the source gives them in different places.

What all share (set-up): species or system human, MV4-11 + K-562 + COLO205 + SK-N-BE2 + OVCAR-8
The subject of assay [1] is DCTPP1. Conditions: read-out: apparent Kd, n = 1.
For assay [2], the system named is MAPK14. Conditions: read-out: apparent Kd, n = 1.
Assay [3] concerns MAPK6. Conditions: read-out: apparent Kd; compound concentrations:100 nM and 1000 nM (sheet 'Samples'); n = 1.
For assay [4], the system named is NTRK1. Conditions: read-out: apparent Kd, n = 1.
Assay [5] deals with NUAK1. Conditions: read-out: apparent Kd; compound concentrations:100 nM and 1000 nM (sheet 'Samples'); n = 1.
The subject of assay [6] is PHKG2. Conditions: read-out: apparent Kd, n = 1.
The subject of assay [7] is PRKD2. Conditions: read-out: apparent Kd, n = 1.
Assay [8] has as its system DDR1. Conditions: read-out: apparent Kd, compound concentrations: 100 nM and 1000 nM (sheet 'Samples'), n = 1.
Assay [9] deals with GARS. Conditions: read-out: apparent Kd; compound concentrations: 100 nM and 1000 nM (sheet 'Samples'), CATDS: 0.27158737746623501; n = 1.
Assay [10] deals with DDR2. Conditions: read-out: apparent Kd; compound concentrations: 100 nM and 1000 nM (sheet 'Samples'), CATDS: 0.144406437385246; n = 1.
Assay [11] relates to FLT4. Conditions: read-out: apparent Kd; compound concentrations: 100 nM and 1000 nM (sheet 'Samples'), CATDS: 0.67629550242263303; n = 1.
The test system of assay [12] is PDGFRB. Conditions: read-out: apparent Kd; compound concentrations: 100 nM and 1000 nM (sheet 'Samples'), CATDS: 0.14329981050248; n = 1.
The test system of assay [13] is RET. Conditions: read-out: apparent Kd, compound concentrations: 100 nM and 1000 nM (sheet 'Samples'), n = 1.
Assay [14] relates to EPHB4. Conditions: read-out: apparent Kd; compound concentrations: 100 nM and 1000 nM (sheet 'Samples'), CATDS: 0.37827965470914299; n = 1.
Assay [15] relates to RIPK3. Conditions: read-out: apparent Kd; compound concentrations: 100 nM and 1000 nM (sheet 'Samples'), CATDS: 0.31274412248273797; n = 1.
For assay [16], the system named is CSNK1D. Conditions: read-out: apparent Kd, n = 1.
The subject of assay [17] is GAK. Conditions: read-out: apparent Kd; compound concentrations: 100 nM and 1000 nM (sheet 'Samples'), CATDS: 0.103213597019934; n = 1.
Assay [18] deals with GSK3B. Conditions: read-out: apparent Kd; compound concentrations: 100 nM and 1000 nM (sheet 'Samples'), CATDS: 7.0776673864894807E-2; n = 1.
Assay [19] deals with MAPK10. Conditions: read-out: apparent Kd; compound concentrations: 100 nM and 1000 nM (sheet 'Samples'), CATDS: 9.6929032938047402E-2; n = 1.
The test system of assay [20] is MAPK9. Conditions: read-out: apparent Kd; compound concentrations: 100 nM and 1000 nM (sheet 'Samples'), CATDS: 0.22651523139433999; n = 1.
Assay [21] concerns MAPKAPK2. Conditions: read-out: apparent Kd, n = 1.
For assay [22], the system named is NLK. Conditions: read-out: apparent Kd; compound concentrations: 100 nM and 1000 nM (sheet 'Samples'), CATDS: 6.7080565702130196E-2; n = 1.
In assay [23] the test system is PIK3CA. Conditions: read-out: apparent Kd; compound concentrations: 100 nM and 1000 nM (sheet 'Samples'), CATDS: 0.21860301841360499; n = 1.
Assay [24] has as its system PRKD3. Conditions: read-out: apparent Kd; compound concentrations: 100 nM and 1000 nM (sheet 'Samples'), CATDS: 5.9438089075158997E-2; n = 1.
Assay [25] deals with CSNK2A1;CSNK2A3. Conditions: read-out: apparent Kd; compound concentrations: 100 nM and 1000 nM (sheet 'Samples'), CATDS: 0.33639720251881999; n = 1.
In assay [26] the test system is CSNK2A2. Conditions: read-out: apparent Kd; compound concentrations: 100 nM and 1000 nM (sheet 'Samples'), CATDS: 0.39667360391151801; n = 1.
Assay [27] concerns PRKAA2. Conditions: read-out: apparent Kd; compound concentrations: 100 nM and 1000 nM (sheet 'Samples'), CATDS: 0.28519609584928202; n = 1.
Assay [28] deals with CSNK1E. Conditions: read-out: apparent Kd; compound concentrations:100 nM and 1000 nM (sheet 'Samples'); n = 1.
For assay [29], the system named is PIK3CD. Conditions: read-out: apparent Kd; compound concentrations:100 nM and 1000 nM (sheet 'Samples'); n = 1.
For assay [30], the system named is PKN3. Conditions: read-out: apparent Kd; compound concentrations:100 nM and 1000 nM (sheet 'Samples'); n = 1.
Assay [31] deals with PIK3CG. Conditions: read-out: apparent Kd; compound concentrations: 100 nM and 1000 nM (sheet 'Samples'), CATDS: 0.403949586222208; n = 1.
[32] abbreviates: compound concentrations:100 nM and 1000 nM (sheet 'Samples').

Regarding `NCC1CNC(=O)c2cc3ccc(C(=O)Nc4cccnc4)cc3n2C1` (stereo not drawn) [BI00614644], the potency estimated from few doses in assay [1] (setting [32]) was 1830 nM; in assay [2] (setting [32]), 1320 nM; in assay [3], 1330 nM; in [4] (setting [32]), 1520 nM; in assay [5], 1090 nM; in assay [6] (setting [32]), 1110 nM. For the same compound, the potency estimated from few doses in assay [7] (setting [32]) is 950 nM.
For the compound `FC(F)(F)c1ccc(-c2nn3ncccc3c2-c2ccnc(Nc3ccccc3)n2)cc1` [GW828206X], the potency estimated from few doses is 1130 nM in assay [8] (CATDS: 0.34932428035118401); 2010 nM in assay [9]; 854 nM in assay [4] (compound concentrations: 100 nM and 1000 nM (sheet 'Samples'), CATDS: 0.40728649446902998).
For `Cc1c2ccc(N(C)c3ccnc(Nc4cccc(S(N)(=O)=O)c4)n3)cc2nn1C.Cl` [GW771127A], the potency estimated from few doses is 397 nM in assay [8] (CATDS: 0.23686059185109401); 1670 nM in assay [10]; 51.7 nM in [11]; 1720 nM in [12]; 746 nM in assay [13] (CATDS: 0.185315990587263).
In the case of `NC(=O)c1cc(-c2ccc(F)cc2)cc(-c2ccncc2)c1N` [GSK620503A], the potency estimated from few doses in assay [1] (compound concentrations: 100 nM and 1000 nM (sheet 'Samples'), CATDS: 0.31656078381531599) is 1520 nM; in [14], 1070 nM; in [15], 1560 nM.
Regarding `Cc1ccc2c(-c3ccnc(Nc4cccc(C(F)(F)F)c4)n3)c(-c3ccccc3)nn2n1` [GW829906X], the potency estimated from few doses was 2130 nM in assay [16] (compound concentrations: 100 nM and 1000 nM (sheet 'Samples'), CATDS: 6.2224670805274301E-2); 606 nM in [17]; 1440 nM in [18]; 688 nM in [19]; 839 nM in [2] (compound concentrations: 100 nM and 1000 nM (sheet 'Samples'), CATDS: 8.8284377097412201E-2); 165 nM in assay [20]. Moreover, the potency estimated from few doses in assay [21] (compound concentrations: 100 nM and 1000 nM (sheet 'Samples'), CATDS: 6.8776353647753294E-2) is 1560 nM; in assay [22], 1680 nM; in [23], 174 nM; in [7] (compound concentrations: 100 nM and 1000 nM (sheet 'Samples'), CATDS: 7.4575323464079593E-2) it was 1250 nM; in [24], 2500 nM; in [13] (CATDS: 7.2475765263367006E-2), 1350 nM.
With `CC1=C(C(=O)Nc2ccc3[nH]ncc3c2)C(c2ccc(F)cc2)NC(=O)N1` (stereo not drawn) [GSK180736A], the potency estimated from few doses in assay [25] is 978 nM; in assay [26] it was 718 nM; in assay [27], 1410 nM.
Turning to `Cc1cccc2c(-c3ccncc3)c(-c3ccc(F)cc3)nn12.Cl` [GW461487A], the potency estimated from few doses in [16] (setting [32]) was 605 nM; in assay [28] it was 879 nM; in [2] (compound concentrations: 100 nM and 1000 nM (sheet 'Samples'), CATDS: 0.14248163391639501) it was 940 nM; in assay [21] (setting [32]), 565 nM; in [29], 152 nM; in [30] it was 1420 nM.
For `O=[N+]([O-])c1ccc2c(c1)C(c1ccccc1Cl)=Nc1c[nH]nc1N2` [RO0117162-000], the potency estimated from few doses in assay [1] (compound concentrations: 100 nM and 1000 nM (sheet 'Samples'), CATDS: 0.34611685739606901) was 1450 nM; in [6] (compound concentrations: 100 nM and 1000 nM (sheet 'Samples'), CATDS: 0.27508455171149998), 2440 nM; in assay [31] it was 1090 nM.

Source of the values: publication PMC11062922 (Nature Chemical Biology, 2023).
